MazEF act: activators of E. coli MazEF toxin-antitoxin RNase | P0AE70 | FAM/BHQ RNA-DNA oligo cleavage fluorescence, 5 h | activation, % at 20 µM | 350,000 tested, 0.32% active | AID 504720; in the data active = activation above about 50%
Target sequence (P0AE70 whole entry, looked up): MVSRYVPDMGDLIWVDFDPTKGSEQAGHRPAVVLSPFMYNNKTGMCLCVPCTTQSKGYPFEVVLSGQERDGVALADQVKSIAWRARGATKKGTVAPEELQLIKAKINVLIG
Autofluor counter: counter-screen for toxin protease inhibitors: compound fluorescence; compound autofluorescence counterscreen, microsphere flow cytometry; stronger effect = higher value; fluorescence intensity (test concentration not listed); 360,000 tested, 3.1% active; in the data active = fluorescence intensity above about 16000; inconclusive = no clear call, values can overlap the other calls
Anthrax LF prot: blocks Bacillus anthracis lethal factor protease; AID 588501; inhibition, % at 10 µM; 360,000 tested, 0.12% active; multiplex microsphere protease cleavage assay, LF; P15917; also: plate controls were buffer without enzyme for full effect and enzyme alone for no effect
DUSP3 inh: inhibitors of human VHR1 phosphatase (DUSP3); recombinant VHR phosphatase, pNPP absorbance; inhibition, % at 13.3 µM; 290,000 tested, 0.52% active; AID 1654; in the data active = inhibition above about 50%
Target sequence (P51452 whole entry, looked up): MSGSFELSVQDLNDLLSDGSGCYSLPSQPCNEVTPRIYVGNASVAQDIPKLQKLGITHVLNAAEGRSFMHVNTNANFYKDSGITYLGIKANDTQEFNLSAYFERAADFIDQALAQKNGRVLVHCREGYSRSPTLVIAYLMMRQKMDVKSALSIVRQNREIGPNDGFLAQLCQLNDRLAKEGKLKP
BoNT-A LC inh2: inhibitors of Botulinum neurotoxin A light chain protease. inhibition, % at 10 µM. multiplex microsphere protease substrate cleavage, flow cytometry. 360,000 tested, 0.17% active; also: plate controls were buffer without enzyme for full effect and enzyme alone for no effect
BoNT F protease: blocks Botulinum neurotoxin F light chain protease. 360,000 tested, 0.22% active. inhibition, % at 10 µM. Multiplex microsphere protease cleavage assay, flow cytometry; in the data active = inhibition above about 35%, passing the limit was not always enough; inconclusive = no clear call, values can overlap the other calls; also: plate controls were buffer without enzyme for full effect and enzyme alone for no effect
The depositor's hits bear a star; ? = inconclusive; · = no result given. Rows were chosen to be rich in hits. Some 4.1% of all compounds tested hit in one or more screens of this group. Rule as the data show it, unless noted: active = inhibition above about 30%; inconclusive = no clear call, values can overlap the other calls; inactive = below that.

SMILES | MazEF act | Autofluor counter | Anthrax LF prot | DUSP3 inh | BoNT-A LC inh2 | BoNT F protease
O=C(Nc1ccon1)c1ccc(Cl)s1 | 8.7 | 17115* | 2.3 | 23.8 | ? | -3.2
COC(=O)CC1SC(=O)NC1=Nc1ccccc1 (stereo not drawn) | -0.5 | 23324* | 1.2 | 27.1 | 0.6 | -0.4
CCOc1ccccc1-n1c(SCC(=O)N2CCOCC2)nc2ccccc2c1=O | 6.0 | 4361 | -1.3 | 14.1 | 1.2 | 3.1
CSc1cnn(CCC#N)c(=O)n1 | · | 6035 | -4.1 | · | -0.2 | 2.4
CN(CCO)c1nc(N)c2c(N)nc3c(c2c1C#N)CC(=O)N3C1CCCC1 | · | · | · | 64.6 | · | ·
O=c1c2ccccc2nc(-c2ccoc2)n1-c1ccccc1Cl | -18.9 | 22805* | -1.8 | 43.4 | 1.0 | 2.1
N#C/C(=N\Nc1cccc2ccccc12)c1nnc2n1CCCCC2 | 47.8 | 2654 | -1.4 | 4.7 | -0.9 | -7.1
CCN(CC)S(=O)(=O)c1ccc(C(=O)/C=C/c2ccc(-c3ccc([N+](=O)[O-])cc3)o2)cc1 | 297.7* | 4161 | 47.5* | 3.7 | 79.3* | 25.9
COc1ccc(C(=O)Nc2cc(C(C)=O)c(/C=C/N(C)C)oc2=O)cc1 | -166.1 | 16251* | 1.2 | 20.5 | 1.0 | 0.2
Cc1nn(C)c(C)c1CCC(=O)N1CCCC(C(=O)c2cccc(OC(C)C)c2)C1 (stereo not drawn) | -1.3 | 5082 | 2.8 | 51.3* | -1.2 | -0.5
N=c1c[n+](N2CCOCC2)[n-]o1 | 352.8* | 5879 | 2.8 | -3.0 | 1.4 | 3.7
Cc1ccc(CNC(=O)CCCC(=O)c2ccccc2)cc1 | 0.6 | 3319 | -8.3 | 5.2 | -3.7 | 1.0
COCCNC(=O)COc1cc(=O)n(C)c2ccccc12 | -3.4 | 16570* | -1.2 | 5.0 | -0.1 | -4.1
COc1cc(/C=N/NC(=O)c2cccnc2)ccc1OS(=O)(=O)c1ccc(C)cc1 | 8.8 | 2510 | -1.0 | 2.9 | -0.3 | -1.2
CN(NC(=O)Nc1ccc(Cl)cc1)c1c(Cl)c(Cl)nn1C | 2.2 | 2595 | 0.1 | 10.6 | -0.3 | -3.0
COc1ccc(S(=O)(=O)N2CCC(C(=O)NCCC(=O)NCc3ccccn3)CC2)cc1 | 5.3 | 3623 | -3.1 | · | -0.7 | -0.8
CCN(CC)c1ccc(NC(=O)c2ccc3c(c2)OCO3)cc1 | -12.9 | 3662 | 4.2 | 53.6* | -6.8 | -8.4
Cc1ccc(CNCCCn2cnc(C(=O)Nc3ccc(C)c(C)c3)n2)o1 | 3.4 | 3860 | -1.8 | · | 0.0 | -6.0
O=C(NNC(=O)c1cccc2ccccc12)c1ccc(Br)cc1 | 65.7* | 4268 | -7.0 | · | -1.1 | 0.3
Cc1cc(Nc2cnc3ccccc3n2)n(-c2ccccc2)n1 | -2.4 | 17464* | -5.8 | 42.0 | -3.9 | -12.3
Cc1ccc(C(=O)NC2CCSC2=O)cc1 (stereo not drawn) | 2.4 | 12264 | -2.6 | 27.1 | -0.3 | -7.9
COc1ccccc1CNS(=O)(=O)c1ccc(NC(C)=O)cc1 | -0.3 | 22915* | -2.4 | 4.8 | -1.6 | -2.1
COc1ccc(C(N)c2csc(Nc3ccc(C(F)(F)F)cn3)n2)cc1 (stereo not drawn) | · | 2958 | -9.4 | · | -0.5 | -6.8
Cc1nn(-c2ccccc2)c2c1C(c1ccco1)C(C#N)=C(N)O2 (stereo not drawn) | 2.3 | 23537* | -7.2 | 10.5 | ? | -0.9
O=C(NCCSc1ccc(Cl)cc1)c1ccco1 | 6.6 | 21843* | -2.1 | 4.2 | 2.0 | 2.3
SMILES | MazEF act | Autofluor counter | Anthrax LF prot | DUSP3 inh | BoNT-A LC inh2 | BoNT F protease
COc1cc(-c2nnc(SCC#CCO)o2)cc(OC)c1OC | -3.1 | 22486* | -2.3 | -4.0 | -0.4 | -1.4
COc1cccc(N2CCN(C(=O)C3C4C=CC5(CN(Cc6ccccc6Cl)C(=O)C35)O4)CC2)c1 (stereo not drawn) | 3.1 | 23129* | -1.7 | -4.9 | -0.9 | 1.0
CCC(C)(C)C(=O)Nc1nnc(CCc2ccccc2)s1 | -0.9 | 3221 | -0.6 | 12.2 | -0.6 | 35.7*
CC(C)(C)c1ccc(CC(=O)N2CCC2(C)C(=O)NCc2ccc3c(c2)OCO3)cc1 (stereo not drawn) | · | 3985 | 0.3 | · | -0.6 | 1.2
CC(C)C(NC(=O)Cc1ccccc1)C(=O)N1CCN(c2cccc(Cl)c2)CC1 (stereo not drawn) | -4.6 | 3969 | -3.0 | · | -0.8 | -0.6
C=CC[C@@H](CC(=O)NCCO)C(=O)N[C@H](C)COC(=O)[C@@H](CC=C)Cc1ccc(F)cc1 | -1.5 | 3810 | 2.9 | · | -0.6 | -1.3
C=CCNC(=S)NNC(=O)c1cccn(Cc2ccc(Cl)cc2)c1=O | 4.0 | ? | ? | 27.3 | ? | ?
